The record followed here is ChEMBL document CHEMBL1961873, “Compounds: GSK PKIS; Assays: Nanosyn kinase panel” (2012).

The test system of test [1] is Tyrosine-protein kinase ABL1 (Homo sapiens), P00519 [T315I]. To be noted: at 1 µM.
Test [2] has as its system Tyrosine-protein kinase ABL1 (Homo sapiens), P00519 [Y253F]. Particulars: at 0.1 µM.
Test [3] has the same test system. To be noted: at 1 µM.
The target of test [4] is Tyrosine-protein kinase ABL1 (Homo sapiens) (UniProt P00519). Particulars: at 0.1 µM.
Test [5] has the same target. Particulars: at 1 µM.
Test [6] addresses ALK tyrosine kinase receptor (Homo sapiens) (UniProt Q9UM73). Particulars: at 0.1 µM.
For test [7] the target is unchanged. Particulars: at 1 µM.
For test [8], the target named is Tyrosine-protein kinase ABL2 (Homo sapiens) (UniProt P42684). Particulars: at 0.1 µM.
The target is the same in test [9]. To be noted: at 1 µM.
Test [10] has as its target Tyrosine-protein kinase receptor UFO (Homo sapiens) (UniProt P30530). Particulars: at 0.1 µM.
The target is the same in test [11]. Particulars: at 1 µM.
In test [12] the target is Tyrosine-protein kinase Blk (Homo sapiens) (UniProt P51451). To be noted: at 0.1 µM.
The target is the same in test [13]. Particulars: at 1 µM.
In test [14] the target is T1, Cytoplasmic tyrosine-protein kinase BMX (Homo sapiens) (UniProt P51813).
T1 sequence (whole entry): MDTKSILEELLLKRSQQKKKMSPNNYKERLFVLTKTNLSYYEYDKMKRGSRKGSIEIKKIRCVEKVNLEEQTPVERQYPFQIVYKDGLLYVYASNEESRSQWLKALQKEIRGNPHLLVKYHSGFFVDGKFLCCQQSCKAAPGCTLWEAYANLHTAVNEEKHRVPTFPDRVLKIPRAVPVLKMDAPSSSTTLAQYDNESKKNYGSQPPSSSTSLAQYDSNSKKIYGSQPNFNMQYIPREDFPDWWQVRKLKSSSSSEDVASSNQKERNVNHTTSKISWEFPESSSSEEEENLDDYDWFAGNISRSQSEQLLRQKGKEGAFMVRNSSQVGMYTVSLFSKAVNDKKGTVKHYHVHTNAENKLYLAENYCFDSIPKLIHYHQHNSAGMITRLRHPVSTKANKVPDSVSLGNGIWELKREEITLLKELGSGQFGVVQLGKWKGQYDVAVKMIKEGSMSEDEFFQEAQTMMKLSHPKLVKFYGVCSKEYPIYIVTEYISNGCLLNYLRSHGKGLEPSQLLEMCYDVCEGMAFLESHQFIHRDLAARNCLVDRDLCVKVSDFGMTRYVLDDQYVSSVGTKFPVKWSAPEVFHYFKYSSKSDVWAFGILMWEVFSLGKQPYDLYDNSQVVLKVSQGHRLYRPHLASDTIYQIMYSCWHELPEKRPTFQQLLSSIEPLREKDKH
To be noted: at 0.1 µM.

Test [15] addresses T1, Cytoplasmic tyrosine-protein kinase BMX (Homo sapiens). Particulars: at 1 µM.
For test [16], the target named is Protein-tyrosine kinase 6 (Homo sapiens) (UniProt Q13882). To be noted: at 0.1 µM.
Test [17] shares this target. To be noted: at 1 µM.
For test [18], the target named is Tyrosine-protein kinase BTK (Homo sapiens) (UniProt Q06187). Particulars: at 0.1 µM.
Test [19] shares this target. To be noted: at 1 µM.
Test [20] addresses Tyrosine-protein kinase CSK (Homo sapiens) (UniProt P41240). To be noted: at 0.1 µM.

The structures appear in SMILES notation.

As a reminder, the inhibition is the drop in the measured response relative to a control, in per cent.

Sequence of ALK tyrosine kinase receptor (Homo sapiens) (Q9UM73 19-1620 limits assumed): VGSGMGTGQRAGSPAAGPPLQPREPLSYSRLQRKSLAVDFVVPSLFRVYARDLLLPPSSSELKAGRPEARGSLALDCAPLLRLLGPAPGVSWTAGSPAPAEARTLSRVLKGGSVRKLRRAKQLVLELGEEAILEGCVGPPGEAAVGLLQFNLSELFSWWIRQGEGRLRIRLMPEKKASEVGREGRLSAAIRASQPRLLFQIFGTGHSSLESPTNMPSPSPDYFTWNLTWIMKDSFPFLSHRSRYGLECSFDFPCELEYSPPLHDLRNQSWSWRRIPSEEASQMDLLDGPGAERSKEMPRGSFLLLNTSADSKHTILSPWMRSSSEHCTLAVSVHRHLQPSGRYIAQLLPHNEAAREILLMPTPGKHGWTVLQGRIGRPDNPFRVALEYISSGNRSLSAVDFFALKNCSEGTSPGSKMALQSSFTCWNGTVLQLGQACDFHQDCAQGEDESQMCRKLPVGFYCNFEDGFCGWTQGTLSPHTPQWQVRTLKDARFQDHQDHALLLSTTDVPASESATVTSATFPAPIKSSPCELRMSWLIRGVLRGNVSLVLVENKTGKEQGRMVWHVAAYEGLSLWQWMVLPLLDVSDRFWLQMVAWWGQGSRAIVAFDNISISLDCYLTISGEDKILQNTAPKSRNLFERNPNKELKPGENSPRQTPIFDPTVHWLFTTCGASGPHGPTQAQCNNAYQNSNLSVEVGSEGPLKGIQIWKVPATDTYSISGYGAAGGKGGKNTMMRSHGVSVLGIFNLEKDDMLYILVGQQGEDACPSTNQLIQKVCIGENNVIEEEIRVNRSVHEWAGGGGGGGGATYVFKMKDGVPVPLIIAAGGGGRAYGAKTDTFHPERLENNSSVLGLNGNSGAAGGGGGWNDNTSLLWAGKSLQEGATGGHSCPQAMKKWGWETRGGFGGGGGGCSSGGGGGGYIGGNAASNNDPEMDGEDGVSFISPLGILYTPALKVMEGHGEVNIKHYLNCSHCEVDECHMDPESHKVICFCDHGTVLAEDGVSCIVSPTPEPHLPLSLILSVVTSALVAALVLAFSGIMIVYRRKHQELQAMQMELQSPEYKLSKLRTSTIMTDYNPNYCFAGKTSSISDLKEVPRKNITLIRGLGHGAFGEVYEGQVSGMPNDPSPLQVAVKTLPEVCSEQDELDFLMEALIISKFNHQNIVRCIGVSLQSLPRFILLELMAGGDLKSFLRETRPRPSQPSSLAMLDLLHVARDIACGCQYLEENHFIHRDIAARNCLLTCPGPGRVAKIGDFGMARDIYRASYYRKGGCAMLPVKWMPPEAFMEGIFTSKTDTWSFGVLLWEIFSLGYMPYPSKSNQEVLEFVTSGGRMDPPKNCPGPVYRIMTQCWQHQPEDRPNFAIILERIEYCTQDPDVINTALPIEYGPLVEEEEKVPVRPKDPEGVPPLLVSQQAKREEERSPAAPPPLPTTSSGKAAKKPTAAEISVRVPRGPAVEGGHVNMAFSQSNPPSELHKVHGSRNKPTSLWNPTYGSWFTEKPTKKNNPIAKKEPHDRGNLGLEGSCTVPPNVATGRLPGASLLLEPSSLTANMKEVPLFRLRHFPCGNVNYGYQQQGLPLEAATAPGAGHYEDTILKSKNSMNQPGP
Sequence of Tyrosine-protein kinase CSK (Homo sapiens) (P41240 2-450 limits assumed): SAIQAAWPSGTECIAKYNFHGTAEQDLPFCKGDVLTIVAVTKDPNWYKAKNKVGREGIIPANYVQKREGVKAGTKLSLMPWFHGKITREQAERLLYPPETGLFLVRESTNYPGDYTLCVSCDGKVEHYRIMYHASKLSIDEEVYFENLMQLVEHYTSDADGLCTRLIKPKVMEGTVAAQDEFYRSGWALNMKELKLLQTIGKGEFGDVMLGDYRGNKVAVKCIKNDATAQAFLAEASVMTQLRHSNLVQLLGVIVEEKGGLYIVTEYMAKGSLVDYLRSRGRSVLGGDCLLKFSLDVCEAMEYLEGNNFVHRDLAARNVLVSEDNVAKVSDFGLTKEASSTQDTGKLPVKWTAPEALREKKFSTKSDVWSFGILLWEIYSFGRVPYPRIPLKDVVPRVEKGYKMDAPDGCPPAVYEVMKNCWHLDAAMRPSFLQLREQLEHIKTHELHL
Sequence of Tyrosine-protein kinase receptor UFO (Homo sapiens) (P30530 whole entry): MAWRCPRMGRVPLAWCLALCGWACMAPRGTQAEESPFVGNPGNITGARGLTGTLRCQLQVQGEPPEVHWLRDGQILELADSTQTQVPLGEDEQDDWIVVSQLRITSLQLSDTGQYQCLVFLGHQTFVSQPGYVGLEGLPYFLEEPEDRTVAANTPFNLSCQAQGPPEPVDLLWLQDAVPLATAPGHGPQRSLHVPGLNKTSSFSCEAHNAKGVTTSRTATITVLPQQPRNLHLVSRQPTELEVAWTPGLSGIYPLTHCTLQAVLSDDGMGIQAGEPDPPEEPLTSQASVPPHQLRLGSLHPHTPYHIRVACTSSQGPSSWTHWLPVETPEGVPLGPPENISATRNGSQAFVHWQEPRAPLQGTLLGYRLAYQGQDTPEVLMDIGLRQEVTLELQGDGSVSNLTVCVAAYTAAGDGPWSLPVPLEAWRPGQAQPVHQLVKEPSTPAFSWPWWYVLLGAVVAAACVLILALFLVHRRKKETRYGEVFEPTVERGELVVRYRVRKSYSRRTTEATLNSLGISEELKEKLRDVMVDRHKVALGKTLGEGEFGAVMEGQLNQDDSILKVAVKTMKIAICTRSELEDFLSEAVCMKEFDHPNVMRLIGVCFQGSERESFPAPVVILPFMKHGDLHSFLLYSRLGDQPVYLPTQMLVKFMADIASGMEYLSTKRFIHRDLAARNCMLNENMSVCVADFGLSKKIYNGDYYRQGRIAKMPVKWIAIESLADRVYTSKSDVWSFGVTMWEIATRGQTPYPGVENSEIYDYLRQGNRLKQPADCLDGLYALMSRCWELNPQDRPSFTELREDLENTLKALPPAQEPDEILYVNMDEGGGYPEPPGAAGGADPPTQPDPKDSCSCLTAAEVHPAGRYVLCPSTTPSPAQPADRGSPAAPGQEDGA
Sequence of Tyrosine-protein kinase ABL2 (Homo sapiens) (P42684 whole entry): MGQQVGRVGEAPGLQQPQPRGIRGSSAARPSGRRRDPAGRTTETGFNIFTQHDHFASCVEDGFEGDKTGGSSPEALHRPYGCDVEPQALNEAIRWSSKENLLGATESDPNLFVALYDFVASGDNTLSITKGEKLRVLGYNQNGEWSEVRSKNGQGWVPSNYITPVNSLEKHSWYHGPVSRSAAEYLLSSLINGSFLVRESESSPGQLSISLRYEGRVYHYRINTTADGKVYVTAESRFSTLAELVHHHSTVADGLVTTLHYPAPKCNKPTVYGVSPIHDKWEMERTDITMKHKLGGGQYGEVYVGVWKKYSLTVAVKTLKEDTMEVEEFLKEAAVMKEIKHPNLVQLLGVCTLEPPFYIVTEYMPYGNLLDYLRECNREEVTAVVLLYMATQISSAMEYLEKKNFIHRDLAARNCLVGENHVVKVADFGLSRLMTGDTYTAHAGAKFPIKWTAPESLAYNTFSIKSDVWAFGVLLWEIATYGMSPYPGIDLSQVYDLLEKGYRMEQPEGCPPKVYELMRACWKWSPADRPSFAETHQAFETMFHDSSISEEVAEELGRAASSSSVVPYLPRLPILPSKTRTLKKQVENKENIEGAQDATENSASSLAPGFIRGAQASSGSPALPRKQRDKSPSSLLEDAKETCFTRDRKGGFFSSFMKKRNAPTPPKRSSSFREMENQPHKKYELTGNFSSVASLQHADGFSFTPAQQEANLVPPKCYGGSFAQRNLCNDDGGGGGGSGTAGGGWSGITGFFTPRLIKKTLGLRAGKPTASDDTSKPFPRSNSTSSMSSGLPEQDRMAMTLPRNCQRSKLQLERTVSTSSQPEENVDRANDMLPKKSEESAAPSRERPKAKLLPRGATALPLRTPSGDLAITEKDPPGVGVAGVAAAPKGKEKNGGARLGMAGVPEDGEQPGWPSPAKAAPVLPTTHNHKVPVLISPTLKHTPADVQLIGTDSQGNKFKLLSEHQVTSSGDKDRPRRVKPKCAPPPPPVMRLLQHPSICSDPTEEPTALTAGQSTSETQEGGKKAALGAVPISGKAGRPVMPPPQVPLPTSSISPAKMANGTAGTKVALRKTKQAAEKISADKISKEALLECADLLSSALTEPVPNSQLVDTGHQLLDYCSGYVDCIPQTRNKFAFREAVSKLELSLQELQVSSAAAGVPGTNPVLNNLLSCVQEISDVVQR
Sequence of Tyrosine-protein kinase BTK (Homo sapiens) (Q06187 whole entry): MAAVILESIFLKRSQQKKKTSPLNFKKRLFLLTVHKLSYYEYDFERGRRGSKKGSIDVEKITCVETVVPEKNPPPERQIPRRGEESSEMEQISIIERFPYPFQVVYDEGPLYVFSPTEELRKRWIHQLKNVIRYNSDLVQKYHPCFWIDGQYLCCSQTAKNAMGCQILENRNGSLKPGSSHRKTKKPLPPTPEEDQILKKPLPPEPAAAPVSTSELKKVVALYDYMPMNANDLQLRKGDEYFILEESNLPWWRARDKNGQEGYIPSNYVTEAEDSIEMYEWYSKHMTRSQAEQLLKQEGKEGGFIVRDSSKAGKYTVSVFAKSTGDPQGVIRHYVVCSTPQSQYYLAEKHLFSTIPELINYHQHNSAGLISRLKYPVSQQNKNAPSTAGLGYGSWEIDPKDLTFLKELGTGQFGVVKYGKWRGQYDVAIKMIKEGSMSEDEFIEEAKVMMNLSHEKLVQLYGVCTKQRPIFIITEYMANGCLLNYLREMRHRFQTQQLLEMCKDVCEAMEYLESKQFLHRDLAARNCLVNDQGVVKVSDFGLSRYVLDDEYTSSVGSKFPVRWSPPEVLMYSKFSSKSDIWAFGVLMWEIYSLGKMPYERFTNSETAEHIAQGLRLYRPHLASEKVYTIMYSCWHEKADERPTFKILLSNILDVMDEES

Consider `NC(=O)c1cc(-c2ccc(F)cc2)cc(-c2ccncc2)c1N`, for which the inhibition was determined as 4.82% in test [1]; 4.33% in test [2]; 5.14% in [3]; 2.42% in test [4]; 6.04% in test [5]; 1.8% in [6]. Further, the inhibition was 4.91% in test [7]; 1.26% in [8]; 5.07% in [9]; -7.77% in [10]; -4.61% in test [11]; 2.33% in [12]. Also, the inhibition in test [13] was found to be 4.55%; in test [14], 7.08%; in test [15], 7.6%; in [16], 3.05%; in [17] it was 5.71%; in [18], 0.21%. Also, the inhibition in test [19] is -0.9%; in test [20], 0.77%.
As for `Clc1ccc(CNc2nccc(-c3cnn4ncccc34)n2)cc1`, the inhibition in [1] was 2.99%; in test [2] it was 2.53%; in test [3] it was 4.96%; in test [4], 1.08%; in test [5], 8.86%; in [6] it was -0.45%. Besides, the inhibition was 3.1% in test [7]; 3.17% in test [8]; 7.59% in test [9]; 1.22% in test [10]; 2.45% in [11]; 1.31% in [12]. Besides, the inhibition is 3.34% in test [13]; -1.56% in [14]; 2.62% in test [15]; 0.74% in test [16]; 3.52% in [17]; 0.65% in test [18]. The inhibition stood at 1.7% in test [19] and 3.92% in test [20].
Turning to `Fc1ccc(-c2c(-c3ccncc3)nc3n2CCS3)cc1`, the inhibition in [1] is 3.81%; in [2], 2.69%; in [3] it was 5.48%; in [4] it was -1.32%; in [5], 2.3%; in [6], -2.59%. For the same compound, the inhibition was -1.88% in [7]; -2.22% in test [8]; 2.07% in [9]; -4.74% in test [10]; -2.08% in [11]; -2.78% in test [12]. For the same compound, the inhibition in test [13] is -0.74%; in [14], 1.44%; in test [15] it was 0.74%; in [16] it was 4.76%; in test [17], 4.76%; in test [18] it was -5.15%. Further, the inhibition was -4.99% in [19] and 3.65% in test [20].
With `O=C1NC(=O)C(c2cccc(Cl)c2)=C1Nc1ccc(Cl)c(C(=O)O)c1`, the inhibition amounted to 4.06% in test [1]; 1.35% in test [2]; 3.2% in test [3]; 3.49% in test [4]; 5.5% in [5]; 1.24% in test [6]. For the same compound, the inhibition in test [7] is 3.05%; in test [8], 3.74%; in [9] it was -0.4%; in test [10] it was -4.48%; in test [11], -3.02%; in test [12], 2.33%. Moreover, the inhibition is 0.47% in test [13]; 8.42% in test [14]; 2.62% in test [15]; 3.64% in test [16]; 5.12% in [17]; -0.87% in test [18]. The inhibition in test [19] is 0.33%; in test [20] it was 1.29%.
As to `NS(=O)(=O)c1ccc(N/N=C2\C(=O)Nc3ccc(-c4cnco4)cc32)cc1`, the inhibition in test [1] is 19.9%; in test [2] it was 3.03%; in test [3] it was 13.4%; in test [4], -0.39%; in [5], 9.41%; in test [6], -3.07%. Besides, the inhibition in test [7] is -0.11%; in [8], -0.55%; in test [9], 9.88%; in test [10], -3.81%; in [11], -1.27%; in [12] it was -1.23%. The inhibition in test [13] was 10.4%; in [14] it was 0.98%; in test [15], 5.77%; in test [16] it was 3.53%; in [17], 4.99%; in test [18], -4.28%. Besides, the inhibition in test [19] was -2.57%; in [20], 2.16%.
In the case of `COc1cc2ncn(-c3cc(OCCc4ccccc4)c(C(N)=O)s3)c2cc1OC`, the inhibition in test [1] was determined as 8.39%; in test [2], 3.32%; in [3] it was 9.56%; in test [4], 2.3%; in test [5], 13.7%; in test [6], 1.95%. The inhibition was 5.89% in test [7]; 2.26% in test [8]; 8.26% in test [9]; -5.54% in [10]; -2.35% in test [11]; 1.59% in [12]. For the same compound, the inhibition is 6.17% in test [13]; -0.54% in test [14]; 3.43% in test [15]; -0.83% in test [16]; 4.33% in test [17]; 1.12% in test [18]. In addition, the inhibition in test [19] came out at 0.02%; in test [20], 2.97%.
On to `CCS(=O)(=O)c1ccc(OC)c(Nc2ncc(-c3cccc(-c4ccccc4F)c3)o2)c1`, for which the inhibition stood at 18% in test [1]; 60.6% in test [2]; 91.4% in test [3]; 13.7% in [4]; 77.8% in test [5]; 1.79% in [6]. The inhibition in [7] turned out to be 4.33%; in test [8] it was 7.9%; in test [9], 65.1%; in test [10] it was 0.9%; in test [11], 2.28%; in [12] it was 8.74%. In addition, the inhibition in test [13] is 55.5%; in test [14], -4.54%; in test [15], 9.3%; in test [16], 1.06%; in test [17], 10.8%; in [18] it was -0.93%. Besides, the inhibition worked out at 3.93% in test [19] and 0.57% in test [20].
